Experimental data as given in ChEMBL document CHEMBL5308541, “MAIP: An Open-Source Tool to Enrich High-Throughput Screening Output and Identify Novel, Druglike Molecules with Antimalarial Activity” (ACS Med Chem Lett, 2023).
Among all 4,800 compounds or so, about 410 (8.5%) showed an effect of 50% or more. What follows is part of a selection rich in strong results, with near analogues and random picks from the rest.

System: Plasmodium falciparum
Test: Confirmatory screen in NF54 pLDH assay, in single point, at 2uM, 72h
Type: functional, Erythrocyte
Settings: timepoint 72 hour

| Compound | % Inhibition [%] |
| --- | --- |
| Cc1cc(N2CCC(Nc3ccnc4ccncc34)CC2)nc(C)n1 | 7 |
| Cc1cnccc1NCCNCc1cnc(N2CCCCC2)nc1 | 62 |
| COCCN1CC[C@H](CN(C)c2ccnc3cc(Cl)ccc23)C1 | 102 |
| CCN1C[C@H](Nc2nc(C)nc3sccc23)[C@@H](OC)C1 | 101 |
| O=C(NCc1ccc(N2CCNCC2)c(F)c1)c1ccc(-c2noc(C(F)(F)F)n2)cc1 | 54 |
| Cc1ccc2[nH]cc(-c3cc(N4CCOCC4)nc(N)n3)c2c1 | 55 |
| Cc1noc(-c2ccnc(NC[C@@H](c3ccccn3)N3CCOCC3)c2)n1 | 100 |
| CN1CCC(N2CCC(NC(=O)c3ccc(S(=O)(=O)N(C)C4CCCCC4)cc3)CC2)CC1 | 39 |
| COCCN1CC[C@H](CNC2CCN(c3ncc4ccc(F)cc4n3)CC2)C1 | 71 |
| CCN1CCC(N2CCC(C(=O)NCCc3ccc(OC(F)(F)F)cc3)CC2)CC1 | 53 |
| CN(c1ccccc1)c1ccc(CN2CCN([C@H]3CCNC3)CC2)cc1 | 0 |
| CNc1nc(C)cc(N[C@@H]2COc3ccccc3C2)n1 | 89 |
| CC(C)c1ccc(-c2nc(CN3CCCCC3)cc(CN3CCCCC3)c2O)cc1 | 92 |
| Cc1ocnc1CNC[C@H](O)c1ccc(Cl)c(Cl)c1 | 97 |
| CCc1oc2ccccc2c1CNC[C@H](O)c1ccc(Cl)cc1 | 99 |
| Cc1cc(F)ccc1N1CCC(NCCCNc2cccnc2)CC1 | -2 |
| Nc1cc(N2CCC(c3nc4cc(F)ccc4[nH]3)CC2)nc(N2CCOCC2)n1 | 42 |
| O[C@H]1CCN(Cc2cccc(NCc3cn4ccnc4s3)c2)C1 | 45 |
| CCc1cc(NCCc2nc3cc(F)ccc3[nH]2)nc(-c2ccccn2)n1 | 9 |
| CN(C)CCN1CCC(NC2CCC(O)(c3cccc(Cl)c3)CC2)CC1 (stereo not drawn) | 33 |
| Cc1cccc(N2CCC(NCc3cc(C)cc(CN4CCN(C)CC4)c3C)CC2)c1 | 84 |
| Cn1nnc(C(=O)N2CCCCC23CCCCCC3)n1 | 59 |
| Cc1ccc(-c2cccc3c(C(=O)NCCCN4CCC(N5CCCCC5)CC4)cc(C)nc23)cc1 | 103 |
| O=C1CN(C(=O)c2ccnc3ccccc23)CCN1Cc1ccccc1F | 63 |
| Cc1cc(O)c(Cl)cc1-c1ccc2nccc(N)c2c1 | 100 |
| CN(CCCn1ccnc1)c1ccnc2cc(Br)ccc12 | 98 |

| Compound | % Inhibition [%] |
| --- | --- |
| COc1cc2nc(NCC3(N4CCN(C)CC4)CCCC3)cc(C)c2cc1OC | 103 |
| COCCNc1nc(N[C@@H](C)c2ccccc2)c2ccccc2n1 | 92 |
| CCN1CCN([C@H]2CCN(c3ccnc4ccncc34)C2)CC1 | 98 |
| O[C@@]1(c2c[nH]nn2)CCN(c2ccnc3cc(Cl)ccc23)C1 | 98 |
| Clc1cccc(N2CC[C@H](CNC3CCN(Cc4ccco4)CC3)C2)c1 | 97 |
| OCCN1CCC(NCCc2cc(Cl)cc(Cl)c2)CC1 | 30 |
| Cc1cc(NC[C@H]2CN(CC(C)C)CCO2)c2ccccc2n1 | 28 |
| CN(Cc1cn(CC(N)=O)c2ccccc12)CC1CCN(CCc2ccc(F)cc2)CC1 | 41 |
| O=C(NCc1ccc(OC(F)(F)F)cc1)N(CCN1CCCC1)[C@H]1CCCNC1 | 33 |
| Cc1nc(-c2ccccn2)nc(NC2CCN(CC(F)F)CC2)c1C | 24 |
| CCN(Cc1[nH]c2ccc(Cl)cc2c1C)CC1CCN(C2CCN(C)CC2)CC1 | 102 |
| CCCC(=O)NC1COCC1Cc1ccncc1 (stereo not drawn) | 86 |
| COc1ccc2[nH]cc(C3=CCN(c4ccc5nnc(-c6ccccc6F)n5n4)CC3)c2c1 | 41 |
| COc1ccc2nc3cc(Cl)ccc3c(O)c2c1 | 39 |
| Cc1cc(C)c(CN2CCN(C)CC2)cc1CNCCCn1ccnc1C | 44 |
| c1ccc(CN2CCC(CCNC[C@@H]3CCCN4CCCC[C@H]34)CC2)cc1 | 63 |
| CCc1cc(Nc2ccc(N3CCOCC3)nc2)nc(-c2ccncc2)n1 | 42 |
| CCOc1cc(C(=O)NC2CCN(CC3CCCC3)CC2)cc(-c2ccccc2)c1OC | 99 |
| Cc1ccc2[nH]c(CNC[C@@H](CO)C3CCC3)cc2c1C | 80 |
| Cc1ccc2[nH]c(-c3cc4n(n3)CCN(c3ccnc(N)n3)C4)nc2c1C | 97 |
| COc1ccc2nc(C)cc(NCc3cccc(NC(=O)c4ccco4)c3)c2c1 | 105 |
| CN([C@@H](c1ccccc1)c1ccccc1Br)S(=O)(=O)c1c[nH]c2ncccc12 | 67 |
| Cc1cc(NC[C@H](O)COc2ccc(F)cc2)nc2ccccc12 | 81 |
| Cn1cncc1[C@@H]1CNC[C@H]1CNC(=O)c1ccccc1NC1CCCCC1 | 73 |
| Cc1cc(N2CCC(NC3CCCC3Cc3ccc(F)cc3)CC2)nc(N)n1 (stereo not drawn) | 103 |
| Cc1ccc2nc(-c3cccc(NC(=O)c4ccc(OC(F)(F)F)c(Cl)c4)c3)[nH]c2n1 | 74 |

| Compound | % Inhibition [%] |
| --- | --- |
| CN1CCN(CC2CCN(c3ccnc4ccccc34)CC2)CC1 | 103 |
| CCN1CCN(C[C@@H](C)CNCc2cc(-c3ccccc3)ccc2OC)CC1 | -4 |
| OC1(c2ccc(Cl)cc2)CCN(C[C@@H]2CCCN3CCCC[C@H]23)CC1 | 88 |
| CCN1CCN(c2ccc(CNCc3cccc(O)c3)cc2F)CC1 | 85 |
| Cc1cnccc1N1CCCN(Cc2ccccc2OCCN2CCN(C)CC2)CC1 | 102 |
| O[C@H](COc1ccccc1CNCc1cc(-c2ccccc2)[nH]n1)CN1CCCCC1 | 103 |
| COC(=O)c1cn(CCNc2ccnc3cc(Cl)ccc23)cc2c(O)nnc1-2 | 103 |
| CC(C)CCOc1ccc2[nH]c(-c3cc(N4CCC[C@@H]4CS(C)(=O)=O)ccn3)cc2c1 | 98 |
| COc1ccc2c(O)c(Br)c(C)nc2c1 | 72 |
| Fc1ccc(-n2cc(CNCCC3CCN(c4ccncc4)CC3)cn2)cc1 | 102 |
| CC(CNc1nc(NCC(C)N2CCOCC2)c2cc(Cl)ccc2n1)N1CCOCC1 (stereo not drawn) | 102 |
| Cc1cc(N2CCC(NC3CCNC(c4ccccc4)C3)CC2)nc(C)n1 (stereo not drawn) | 33 |
| CN1CCN(CCNC2CCN3CCCC3C2)C(c2ccccc2)C1 (stereo not drawn) | 28 |
| Cc1nc(N2CCN(C)CC2)cc(N2CCN(S(=O)(=O)c3ccccc3C(F)(F)F)CC2)n1 | 56 |
| Cc1ccccc1-c1cccc(N2CCC(NCC3CCNCC3)CC2)c1 | 100 |
| NC(=O)[C@]1(O)CCN(c2ccnc3ccc(Oc4ccccc4)cc23)C1 | 33 |
| C[C@@H](CNC1CCN(C2CCN(C)CC2)CC1)c1cccc(Cl)c1 | 103 |
| N#Cc1cccc(Cl)c1N1CCC(N2CCCC2)CC1 | 38 |
| Nc1nc(NCC2CCN(CCc3ccccc3)CC2)cc([C@H]2C[C@@H](N)C2)n1 | 26 |
| CCNc1nc(C)cc(Nc2ccc(NC(=O)Nc3ccc(F)cc3F)cc2)n1 | 99 |
| COCCN1CCC[C@H](CNCc2cnn(-c3ccc4ccccc4c3)c2)C1 | 13 |
| Brc1cccc(NCCNC2CCN(Cc3cccnc3)CC2)c1 | 41 |
| FC(F)(F)c1ccc(-c2c(-c3ccccc3)ncn2Cc2ncn[nH]2)cc1 | 7 |
| Cc1ccn2cc(-c3ccc(N4CCC(NCc5cccnc5)CC4)cc3)nc2c1 | 102 |
| Fc1ccc(N2CCC(N[C@@H]3COC4(CCNCC4)C3)CC2)cc1F | 6 |
| O=C(NCCN1CCCCC1)c1cccc(-c2cnc3ccc(F)cn23)c1 | 21 |

| Compound | % Inhibition [%] |
| --- | --- |
| OC[C@H](CNCc1cc2ccc(F)cc2[nH]1)c1ccccc1Cl | 82 |
| CN(C)CCN1CCC(CNCc2ccc3ncccc3c2)CC1 | 29 |
| OCC1CCCN1CCCCNC1CC2(CCC2)Oc2ccccc21 (stereo not drawn) | -5 |
| Nc1ccnc2ccc(-c3ccc(C(=O)NCC4CCOCC4)cc3)cc12 | 102 |
| CN1CCC(N(C)C[C@H](Nc2ncnc3ccccc23)c2ccccc2)CC1 | 102 |
| Cc1ccc2nc(NC[C@H]3CCN(C4CC4)C3)cc(C)c2c1 | 100 |
| c1ccc(CNc2ccc(-c3noc(C45CCCN(CCC4)C5)n3)cn2)cc1 | 99 |
| CC1(N2CCC2)CCC(NC[C@H]2CCN(Cc3ccccc3)C2)CC1 (stereo partly drawn) | 66 |
| CCCc1cccc(CNC2CCN(C3CCN(C)CC3)CC2)c1 | 71 |
| CCOc1cc2nccc(N3C[C@H]4CN(C)C[C@H]4C3)c2cc1OCC | 96 |
| c1cc(CNC2CCN(C[C@H]3CCOC3)CC2)c2cc[nH]c2c1 | -13 |
| c1ccc(CCC23CN(Cc4ccccn4)CC2CN(Cc2ccns2)C3)cc1 (stereo not drawn) | 88 |
| Cc1c(CN2CCC(O)(Cn3ccnc3)CC2)[nH]c2c(Cl)cccc12 | 99 |
| CNc1nc(N2CCN(CC(=O)NC3CCCCC3)CC2)nc2ccccc12 | 26 |
| CN1CCC[C@H](CN2CCN(Cc3cc4n(n3)CCCNC4)CC2)C1 | -7 |
| CCCN(CCN1CCN(CC)CC1)c1nc(-c2ccccn2)nc2c1CCC2 | 10 |
| CN(C)Cc1cccc(CCNCc2csc(-c3ccc(C(F)(F)F)cc3)n2)c1 | 88 |
| CN1CCC(Oc2ccc(NC(=O)c3cn4ccnc4s3)cn2)CC1 | 92 |
| COCCCN1CCC(Nc2ncnc3cc(C)c(C)cc23)CC1 | 94 |
| Fc1cccc(Cl)c1CN1CCC(NC[C@H]2CCCOC2)CC1 | 21 |
| Cc1ccc2nc(CCCNC3CCN(c4cc(C)nc(N)n4)CC3)oc2c1 | 59 |
| CC(C)c1ccc(-c2noc(CCN3CCN(CCCN(C)C)CC3)n2)cc1 | 30 |
| CCN1CCC[C@H](Nc2cccc(-n3ccnc3)n2)C1 | 32 |
| Cc1cc(N2CCC(N(C)Cc3cc(-c4ccccc4)n[nH]3)CC2)nc(N)n1 | 52 |
| CN1CCN(CCCCNC2CC3CCC(C2)N3Cc2ccccc2)CC1 (stereo not drawn) | 41 |
